# Assay results as given in PubChem BioAssay (NCI).
# This is part of a sample that, as a whole, favours compounds with a hit. Of some 83,000 tested, about 20% had one in any assay.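 A percent growth of 40 corresponds to 60% growth inhibition; 0 means no net growth; -100 means all cells died. Active threshold: below 10.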 A number with no mark means an inactive call. The source made the active and inactive calls.
# Key:
# Experiment in all cases: NCI-60 one-dose screen, 48 h (100 = growth as untreated, 0 = no growth, -100 = all killed)
# DU-145 prostate = conditions: 10 µM
# K-562 leukemia = conditions: 10 µM
# MALME-3M melanoma = conditions: 10 µM
# MDA-MB-231 breast = conditions: 10 µM
# SF-268 CNS = conditions: 10 µM
# SF-295 CNS = conditions: 10 µM
# SF-539 CNS = conditions: 10 µM
# UACC-257 melanoma = conditions: 10 µM
# M14 melanoma = conditions: 10 µM
# HCT-15 colon = conditions: 10 µM
# HT29 colon = conditions: 10 µM
# SNB-75 CNS = conditions: 10 µM
# SNB-19 CNS = conditions: 10 µM
# PC-3 prostate = conditions: 10 µM
# SK-MEL-5 melanoma = conditions: 10 µM
# UACC-62 melanoma = conditions: 10 µM unless noted
# LOX IMVI melanoma = conditions: 10 µM
# SK-MEL-28 melanoma = conditions: 10 µM
# RXF 393 renal = conditions: 10 µM
# U251 CNS = conditions: 10 µM
Structure (SMILES),growth (DU-145 prostate) [%],growth (K-562 leukemia),growth (MALME-3M melanoma) [%],growth (MDA-MB-231 breast),growth (SF-268 CNS) [%],growth (SF-295 CNS),growth (SF-539 CNS),growth (UACC-257 melanoma) [%],growth (M14 melanoma),growth (HCT-15 colon) [%],growth (HT29 colon) [%],growth (SNB-75 CNS) [%],growth (SNB-19 CNS) [%],growth (PC-3 prostate) [%],growth (SK-MEL-5 melanoma) [%],growth (UACC-62 melanoma),growth (LOX IMVI melanoma) [%],growth (SK-MEL-28 melanoma) [%],growth (RXF 393 renal),growth (U251 CNS) [%]
Sc1ccc(Nc2c3ccccc3nc3ccccc23)cc1,104,32%,86,98%,102,26.5%,95.5%,68.1,96.8%,79.4,88.6,61.9,79.8,76.5,56.6,63%,88.5,101,–,–
O=S(=O)(Cc1ccccc1)c1ccccc1,107,103%,106,121%,101,–,97.7%,107,104%,102,107,88.5,107,102,104,111%,107,98.5,102%,–
CC(=O)OCCO,110,103%,93.5,121%,106,–,104%,102,105%,107,120,84.7,110,104,102,108%,107,100,105%,–
Cc1ccc(Cl)cc1N1C(=O)CC(Sc2ccccc2N)C1=O (stereo not drawn),123,118%,138,108%,–,111%,105%,88.4,118%,93.4,109,65.5,102,89.5,110,95.8%,94.7,92.5,92.5%,102
C/C(=N\O)C1(O)CCCCC1,100,106%,114,94.7%,82.7,110%,99.2%,98.3,110%,93.6,110,91.7,105,129,87.9,59.2%,98.8,114,–,95.1
CC(C)(O)C#CC#CC(C)(C)O,113,93.6%,107,105%,106,95.1%,93.8%,94.4,107%,97.7,97.8,94,112,99.3,99,111%,–,99.4,–,98
Cc1ccccc1C1N=C2Oc3ccccc3C=C2C(=O)N1 (stereo not drawn),20.4,24.2%,51.8,32.5%,53.7,–,-5.32% (active),56.2,-24.7% (active),36.8,49.7,21,61.3,16.3,–,35.1%,–,41.5,-4.6% (active),63.8
O=C(Cc1ccccc1)Cc1ccccc1,113,110%,115,109%,103,108%,101%,93.1,102%,103,108,99.5,101,103,96.5,97%,103,108,–,96.7
COC(=O)CCCCC1=CCC2C(=O)C=C(O)C2C1 (stereo not drawn),104,90.9%,106,106%,104,–,99.8%,–,109%,96.3,104,85.5,104,92.5,–,103%,97.5,100,103%,–
c1ccc(CN2COc3c(ccc4c3OCN(Cc3ccccc3)C4)C2)cc1,25.3,3.62% (active),28.4,1.06% (active),15.1,0.773% (active),-21.5% (active),12.1,-0.269% (active),28,27,43.7,24,36.5,–,-39.1% (active),–,34.1,–,–
CN(C)/N=C/c1ccccc1O,125,120%,109,106%,106,112%,94.6%,109,106%,100,111,87.8,97.8,121,103,98.4%,98.7,111,–,95.4
CN(C)c1nc2c([nH]1)c(=O)n(C)c(=O)n2C,116,96.5%,101,107%,105,104%,107%,87.8,108%,108,102,102,111,91.6,101,105%,98.7,110,–,93.4
COc1ccccc1N1CCN(C(=S)Nc2ccccc2)CC1,100,81.8%,97.3,101%,99.3,–,106%,–,100%,103,96.7,84,99.6,89.9,97.9,98.2%,90.4,105,100%,–
